Data published in PubChem BioAssay.
Active and inactive are the calls of the source.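 The calls were made as follows: active = NADPH fluorescence slope more negative than the mean of all samples by about 3 SD, 99.7% confidence; inactive = the rest.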

Each compound was assayed against Voltage-gated potassium channel subunit beta-2 (Rattus norvegicus) (UniProt P62483) (assay: enhancers of rat Kvbeta2 NADPH turnover – biochemical, NADPH fluorescence, primary screen (AID 623;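 also: fluorescence intensity change per second fitted from 20 to 320 s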)). Conditions: Recombinant KvBeta, NADPH fluorescence decrease slope, 10 min; at 10 µM; active compounds read low.
Chain of Voltage-gated potassium channel subunit beta-2 (Rattus norvegicus) (P62483 whole entry, looked up): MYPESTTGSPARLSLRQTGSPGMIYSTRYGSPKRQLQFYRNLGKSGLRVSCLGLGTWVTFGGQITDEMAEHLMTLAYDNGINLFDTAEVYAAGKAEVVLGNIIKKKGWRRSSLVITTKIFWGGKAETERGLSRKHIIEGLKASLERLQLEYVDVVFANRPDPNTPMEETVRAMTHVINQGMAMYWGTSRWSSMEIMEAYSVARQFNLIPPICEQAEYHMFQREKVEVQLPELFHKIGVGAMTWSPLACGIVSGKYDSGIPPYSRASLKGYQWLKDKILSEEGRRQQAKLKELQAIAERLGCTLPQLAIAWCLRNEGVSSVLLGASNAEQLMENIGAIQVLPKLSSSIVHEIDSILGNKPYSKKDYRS
With `CCOC(=O)Cn1c(SC)nc2sc3c(c2c1=O)CC(C)(C)OC3` the NADPH fluorescence slope was -0.000276 (inactive).
In the case of `Cc1cc(C)nc(CC(N)=O)n1`, the NADPH fluorescence slope is reported as -4e-05 (inactive).
With `Cc1nnc2n(-c3ccccc3)c(=O)c3c4c(sc3n12)CC(C)CC4` (centres undefined) the NADPH fluorescence slope was 1.3e-06 (inactive).
With `COc1cc(C(=O)OCCN2CCCCC2)ccc1O` the NADPH fluorescence slope was -0.000169 (inactive).
With `N#Cc1c(NC(=O)CCC(=O)O)sc2c1CCCC2` the NADPH fluorescence slope was -5e-05 (inactive).
With `CCCCc1ccc(NC(=O)CSC2=C(C#N)C(c3ccco3)C3=C(CCCC3=O)N2)cc1` (centres undefined) the NADPH fluorescence slope was -9.7e-05 (inactive).
With `COC(=O)c1ccc(CSc2ncnc3c2sc2nc(N4CCOCC4)c4c(c23)CCCC4)o1` the NADPH fluorescence slope was -1e-05 (inactive).
With `Cc1ccnc(N2CCN(c3cc(C)c(C#N)c4nc5ccccc5n34)CC2)c1` the NADPH fluorescence slope was -8.8e-06 (inactive).
For `Cc1nc(Nc2ncc3c(n2)CC(C)(C)CC3=O)nc2ccccc12`, the NADPH fluorescence slope was -2.4e-05 (inactive).
With `COCc1[nH]nc2c1C(c1ccccc1OC)C(C#N)=C(N)O2` (centres undefined) the NADPH fluorescence slope was -1.1e-05 (inactive).
In the case of `CC(=O)N1CCN(c2nc(CC(C)C)c3c(c2C#N)CCC3)CC1`, the NADPH fluorescence slope is reported as -4.8e-05 (inactive).
With `CCOCCN(C(=O)COC)c1cccc(OC)c1` the NADPH fluorescence slope was 1.5e-05 (inactive).
`N/C(=N\c1nc2ccccc2o1)NC(=O)c1ccccc1NC(=O)c1ccccc1` was tested, and the NADPH fluorescence slope was -2e-05 (inactive).
For `Cc1ccc(C(C)C)c(OCCNc2nc3c(c(=O)n(C)c(=O)n3C)n2C)c1`, the NADPH fluorescence slope was -5.2e-05 (inactive).
For `Cc1nc(SCC(N)=O)[nH]c(=O)c1Cc1ccc(OC(C)C)cc1`, the NADPH fluorescence slope was 2.9e-05 (inactive).
For `CCOc1ccc(Cc2nc(N)nc(N)n2)cc1`, the NADPH fluorescence slope was -0.000176 (inactive).
For `Cc1nc(NCc2ccccc2)c(C(N)=O)c2c1COC(C)(C)C2`, the NADPH fluorescence slope was -7.6e-05 (inactive).
With `Cc1nc2n[nH]c(N)c2c2c1COC(C)(C)C2` the NADPH fluorescence slope was -0.000106 (inactive).
For `C=CCNC(=O)C(C#N)c1nc2ccccc2nc1N1CCCCCC1` (centres undefined), the NADPH fluorescence slope was -1.1e-05 (inactive).
With `CC(C)C(C(=O)Nc1ncn[nH]1)N1C(=O)c2ccccc2C1=O` (centres undefined) the NADPH fluorescence slope was -7.2e-06 (inactive).
For `CCCCOc1cccc(-c2nnc(N)s2)c1`, the NADPH fluorescence slope was -4.2e-05 (inactive).
In the case of `COc1ccc(OC(=O)c2cc3ccccc3o2)cc1`, the NADPH fluorescence slope is reported as -3.8e-05 (inactive).
`CCNc1nc(NC(C)C)nc(N(C#N)C(C)C(=O)N(C)C)n1` (centres undefined) was tested, and the NADPH fluorescence slope was -0.000124 (inactive).
With `CCOC(=O)CSc1nc(-c2ccncc2)ccc1C#N` the NADPH fluorescence slope was -2e-05 (inactive).
In the case of `CCOc1cccc(-c2nnc3sc(C4CCCCC4)nn23)c1`, the NADPH fluorescence slope is reported as -0.000139 (inactive).
With `CCCCn1c(O)c(C=NCCCN(C)C)c(=O)[nH]c1=O` the NADPH fluorescence slope was 2.3e-06 (inactive).
`COc1cccc(C2C(C#N)=C(N)Oc3cc(C)[nH]c(=O)c32)c1OC` (centres undefined) was tested, and the NADPH fluorescence slope was -4.3e-05 (inactive).
In the case of `Cc1cc(=O)oc(C)c1C(=O)Nc1cccc2nonc12`, the NADPH fluorescence slope is reported as -2.7e-05 (inactive).
With `COc1cc(OC)cc(C(=O)N2CCC(N3CCN(c4ccccc4)CC3)CC2)c1` the NADPH fluorescence slope was 5.8e-05 (inactive).
In the case of `Cc1ccc2[nH]c3c(c2c1)CN(C(=O)CN1CCN(c2ccccn2)CC1)CC3`, the NADPH fluorescence slope is reported as -0.000143 (inactive).
In the case of `COC(=O)c1sccc1NC(=O)c1c(C)cc(=O)oc1C`, the NADPH fluorescence slope is reported as -3.4e-05 (inactive).
With `CCN(CC)c1ccc2cc(-c3nnc(-c4ccncc4)o3)c(=O)oc2c1` the NADPH fluorescence slope was -0.000104 (inactive).
For `CC(C)(C)NC(=O)CSc1nsc(SCC(=O)NC(C)(C)C)c1C#N`, the NADPH fluorescence slope was -6.5e-05 (inactive).
For `COC(=O)CN(c1nc(C)c(Br)c(OC)n1)S(=O)(=O)c1ccc(C)cc1`, the NADPH fluorescence slope was -2.1e-05 (inactive).
With `COc1cc(C2C3C(=O)N(c4ccccc4)C(=O)C3ON2c2ccccc2)ccc1O` (centres undefined) the NADPH fluorescence slope was -0.000156 (inactive).
With `Cc1ccc(C2C(C(=O)c3cc4ccccc4o3)=C(O)C(=O)N2CCCN(C)C)cc1` (centres undefined) the NADPH fluorescence slope was -4.9e-05 (inactive).
With `CC(C)C1Cc2c(C#N)c(N)n(C)c(=S)c2CO1` (centres undefined) the NADPH fluorescence slope was -4e-05 (inactive).
For `CCC12CN3CC(CC)(CN(C1)C3c1c(O)ccc3ccccc13)C2=O` (centres undefined), the NADPH fluorescence slope was 5.6e-06 (inactive).
`CCOc1ccc(CCNC(=O)C(O)c2ccccc2)cc1` (centres undefined) was tested, and the NADPH fluorescence slope was -4.4e-05 (inactive).
